The values that follow come from paper PMC7862700, “An all-to-all approach to the identification of sequence-specific readers for epigenetic DNA modifications on cytosine”.

Holding throughout (experiment): DAPPL (digital affinity profiling via proximity ligation, sequencing); 10 mM Tris-HCl pH 7.5, 50 mM NaCl, 1 mM DTT, 4% glycerol, room temperature, 30 min; GST-TFs on glutathione beads, 16-mer random dsDNA library, 0.1% formaldehyde crosslink after washing; high values mean tight binding
The target of test [1] is T1, FEV (Homo sapiens, UniProt Q99581 1-238).
T1 sequence: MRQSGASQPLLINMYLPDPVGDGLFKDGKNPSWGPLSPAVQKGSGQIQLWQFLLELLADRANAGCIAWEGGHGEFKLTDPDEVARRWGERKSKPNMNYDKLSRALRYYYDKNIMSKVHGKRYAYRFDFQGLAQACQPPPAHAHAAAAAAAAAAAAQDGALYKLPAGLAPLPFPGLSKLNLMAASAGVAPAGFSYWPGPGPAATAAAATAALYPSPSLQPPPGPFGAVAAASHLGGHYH
The conditions noted are these: protein: recombinant; tags: N-terminal GST; dsDNA, one strand shown. Put shortly: (§1)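 Yeast served to express human transcription factors as GST fusions, which were then captured on glutathione beads and labelled with DNA barcodes. Pooled with a tag-only sample, they were incubated with 200 nmole of a 16-mer random double-stranded DNA library for 30 min at room temperature in Tris/NaCl/DTT/glycerol buffer, washed, crosslinked with 0.1% formaldehyde, ligated by proximity, amplified by PCR and sequenced. Dividing each hexamer's read frequency for a factor by its frequency for the tag-only sample gives the binding signal.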

Test [2] addresses ETV5 (Homo sapiens, UniProt P41161 1-510). To be noted: protein: recombinant; tags: N-terminal GST; dsDNA, one strand shown. The essentials: as §1
Test [3] concerns the target HSF1 (Homo sapiens, UniProt Q00613 1-529). To be noted: protein: recombinant; tags: N-terminal GST; chain copies: 3; dsDNA, one strand shown. Put shortly: as §1
Test [4] deals with T2, SPIC (Homo sapiens, UniProt Q8N5J4 1-248).
T2 sequence: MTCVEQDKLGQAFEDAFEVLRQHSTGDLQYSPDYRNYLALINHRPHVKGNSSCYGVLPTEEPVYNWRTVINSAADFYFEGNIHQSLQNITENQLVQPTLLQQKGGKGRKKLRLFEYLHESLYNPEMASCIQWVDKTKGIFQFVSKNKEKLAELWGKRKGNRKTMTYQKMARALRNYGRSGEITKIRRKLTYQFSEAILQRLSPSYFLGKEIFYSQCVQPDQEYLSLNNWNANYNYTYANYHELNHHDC
The conditions noted are these: protein: recombinant; tags: N-terminal GST; dsDNA, one strand shown. Put shortly: as §1

Test [5] addresses ELF4 (Homo sapiens, UniProt Q99607 1-663). To be noted: protein: recombinant; tags: N-terminal GST; dsDNA, one strand shown. The essentials:
as §1

Test [6] has as its target T3, ELK4 (Homo sapiens, UniProt P28324-2 1-405).
T3 sequence: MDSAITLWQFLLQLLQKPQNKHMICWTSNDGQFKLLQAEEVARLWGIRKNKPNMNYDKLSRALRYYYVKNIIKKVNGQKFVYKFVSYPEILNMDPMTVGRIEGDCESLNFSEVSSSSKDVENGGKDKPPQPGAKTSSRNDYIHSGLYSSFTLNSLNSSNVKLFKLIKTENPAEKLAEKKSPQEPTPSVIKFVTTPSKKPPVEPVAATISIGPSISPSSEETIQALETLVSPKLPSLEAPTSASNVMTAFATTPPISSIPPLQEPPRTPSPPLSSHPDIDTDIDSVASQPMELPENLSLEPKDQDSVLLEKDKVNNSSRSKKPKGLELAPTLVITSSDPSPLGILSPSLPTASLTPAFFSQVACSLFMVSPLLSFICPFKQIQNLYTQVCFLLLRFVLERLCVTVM
To be noted: protein: recombinant; tags: N-terminal GST; dsDNA, one strand shown. The essentials: as §1

For test [7], the target named is T4, ETV2 (Homo sapiens, UniProt O00321 1-342).
T4 sequence: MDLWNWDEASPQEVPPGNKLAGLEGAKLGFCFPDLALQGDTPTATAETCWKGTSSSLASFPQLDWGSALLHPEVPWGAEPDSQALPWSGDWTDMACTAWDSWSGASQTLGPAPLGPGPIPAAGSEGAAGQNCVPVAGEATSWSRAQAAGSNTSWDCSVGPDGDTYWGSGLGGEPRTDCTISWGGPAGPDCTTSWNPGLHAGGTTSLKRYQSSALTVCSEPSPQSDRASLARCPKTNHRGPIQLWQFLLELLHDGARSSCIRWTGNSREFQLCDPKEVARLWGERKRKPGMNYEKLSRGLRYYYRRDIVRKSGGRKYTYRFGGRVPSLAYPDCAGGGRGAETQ
The conditions noted are these: protein: recombinant; tags: N-terminal GST; dsDNA, one strand shown. Put shortly:
as §1

Test [8] has as its target T5, ELF3 (Homo sapiens, UniProt P78545 1-371).
T5 sequence: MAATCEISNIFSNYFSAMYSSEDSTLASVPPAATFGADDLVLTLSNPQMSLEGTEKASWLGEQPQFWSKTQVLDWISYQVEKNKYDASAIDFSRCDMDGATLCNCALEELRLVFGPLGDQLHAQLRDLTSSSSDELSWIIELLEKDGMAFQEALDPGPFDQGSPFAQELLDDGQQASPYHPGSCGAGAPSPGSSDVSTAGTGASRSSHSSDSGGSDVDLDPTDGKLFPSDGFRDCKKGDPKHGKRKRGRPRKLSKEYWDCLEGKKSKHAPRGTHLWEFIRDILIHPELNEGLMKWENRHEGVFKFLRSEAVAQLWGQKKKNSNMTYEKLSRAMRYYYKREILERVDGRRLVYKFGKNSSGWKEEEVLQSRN
The conditions noted are these: protein: recombinant; tags: N-terminal GST; dsDNA, one strand shown. The essentials:
as §1

The target in test [9] is CRX (Homo sapiens, UniProt O43186 1-299). To be noted: protein: recombinant; tags: N-terminal GST; dsDNA, one strand shown. Put shortly: as §1
Chain of CRX (O43186 whole entry): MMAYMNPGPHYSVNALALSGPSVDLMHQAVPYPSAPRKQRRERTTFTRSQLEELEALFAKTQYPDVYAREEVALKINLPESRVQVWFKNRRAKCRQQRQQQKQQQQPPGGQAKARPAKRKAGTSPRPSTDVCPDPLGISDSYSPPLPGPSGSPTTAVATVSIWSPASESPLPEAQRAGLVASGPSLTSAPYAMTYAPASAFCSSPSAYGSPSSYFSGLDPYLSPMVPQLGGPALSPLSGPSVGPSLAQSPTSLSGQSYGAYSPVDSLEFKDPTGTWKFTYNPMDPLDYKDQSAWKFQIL
Test [10] concerns the target ETV1 (Homo sapiens, UniProt P50549 1-477). The conditions noted are these: protein: recombinant; tags: N-terminal GST; dsDNA, one strand shown. Put shortly: as §1
For test [11], the target named is T6, ERF (Homo sapiens, UniProt P50548 1-548).
T6 sequence: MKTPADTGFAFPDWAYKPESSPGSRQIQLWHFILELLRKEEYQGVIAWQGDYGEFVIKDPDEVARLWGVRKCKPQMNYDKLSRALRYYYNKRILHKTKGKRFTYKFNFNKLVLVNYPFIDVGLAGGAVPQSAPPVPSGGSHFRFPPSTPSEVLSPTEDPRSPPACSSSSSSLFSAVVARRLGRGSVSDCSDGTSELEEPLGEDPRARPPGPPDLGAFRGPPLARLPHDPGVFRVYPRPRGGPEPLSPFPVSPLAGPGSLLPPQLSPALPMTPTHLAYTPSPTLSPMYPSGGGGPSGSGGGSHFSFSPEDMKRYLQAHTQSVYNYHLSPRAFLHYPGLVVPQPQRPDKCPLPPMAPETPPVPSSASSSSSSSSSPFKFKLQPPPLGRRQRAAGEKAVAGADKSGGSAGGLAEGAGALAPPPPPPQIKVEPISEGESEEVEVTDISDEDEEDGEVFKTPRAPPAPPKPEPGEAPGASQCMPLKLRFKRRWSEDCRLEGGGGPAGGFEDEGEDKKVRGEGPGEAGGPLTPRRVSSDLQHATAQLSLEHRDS
To be noted: protein: recombinant; tags: N-terminal GST; dsDNA, one strand shown. The essentials: as §1

For test [12], the target named is T7, ETV3L (Homo sapiens, UniProt Q6ZN32 1-361).
T7 sequence: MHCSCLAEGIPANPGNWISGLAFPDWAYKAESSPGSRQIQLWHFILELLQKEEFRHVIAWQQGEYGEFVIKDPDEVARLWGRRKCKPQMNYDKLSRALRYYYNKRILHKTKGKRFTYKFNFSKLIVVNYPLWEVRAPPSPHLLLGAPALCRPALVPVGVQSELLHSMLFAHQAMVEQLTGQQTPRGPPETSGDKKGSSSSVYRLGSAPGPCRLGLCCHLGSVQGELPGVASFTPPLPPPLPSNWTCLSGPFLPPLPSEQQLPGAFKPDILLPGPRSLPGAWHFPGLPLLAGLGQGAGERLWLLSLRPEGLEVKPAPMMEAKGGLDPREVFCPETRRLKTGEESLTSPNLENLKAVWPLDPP
The conditions noted are these: protein: recombinant; tags: N-terminal GST; dsDNA, one strand shown. Put shortly:
as §1

Test [13] deals with T8, ETS2 (Homo sapiens, UniProt P15036 1-469).
T8 sequence: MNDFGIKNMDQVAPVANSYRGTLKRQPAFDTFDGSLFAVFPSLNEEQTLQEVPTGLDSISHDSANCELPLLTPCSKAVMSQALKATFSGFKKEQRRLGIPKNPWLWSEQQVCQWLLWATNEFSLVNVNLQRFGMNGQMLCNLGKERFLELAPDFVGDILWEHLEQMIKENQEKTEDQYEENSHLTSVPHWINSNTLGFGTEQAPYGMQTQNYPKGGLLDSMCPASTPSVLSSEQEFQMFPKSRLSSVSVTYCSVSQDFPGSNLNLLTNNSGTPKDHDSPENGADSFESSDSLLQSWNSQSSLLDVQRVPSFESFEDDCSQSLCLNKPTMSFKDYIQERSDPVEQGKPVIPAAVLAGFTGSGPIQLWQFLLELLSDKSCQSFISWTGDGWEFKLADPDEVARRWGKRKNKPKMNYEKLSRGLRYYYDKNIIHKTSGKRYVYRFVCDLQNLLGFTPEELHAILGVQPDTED
The conditions noted are these: protein: recombinant; tags: N-terminal GST; dsDNA, one strand shown. The essentials:
as §1

In test [14] the target is T9, SPDEF (Homo sapiens, UniProt O95238 1-335).
T9 sequence: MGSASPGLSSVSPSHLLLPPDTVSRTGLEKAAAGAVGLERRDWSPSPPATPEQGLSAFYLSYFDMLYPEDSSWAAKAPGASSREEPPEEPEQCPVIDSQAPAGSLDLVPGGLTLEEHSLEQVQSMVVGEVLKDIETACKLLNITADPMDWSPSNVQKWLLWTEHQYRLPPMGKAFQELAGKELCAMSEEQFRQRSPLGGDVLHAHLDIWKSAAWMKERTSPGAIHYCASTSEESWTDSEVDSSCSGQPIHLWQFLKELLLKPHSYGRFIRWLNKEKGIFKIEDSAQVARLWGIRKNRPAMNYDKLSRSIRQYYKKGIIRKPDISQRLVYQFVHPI
To be noted: protein: recombinant; tags: N-terminal GST; dsDNA, one strand shown. Put shortly: as §1

In test [15] the target is T10, ETV7 (Homo sapiens, UniProt Q9Y603 1-341).
T10 sequence: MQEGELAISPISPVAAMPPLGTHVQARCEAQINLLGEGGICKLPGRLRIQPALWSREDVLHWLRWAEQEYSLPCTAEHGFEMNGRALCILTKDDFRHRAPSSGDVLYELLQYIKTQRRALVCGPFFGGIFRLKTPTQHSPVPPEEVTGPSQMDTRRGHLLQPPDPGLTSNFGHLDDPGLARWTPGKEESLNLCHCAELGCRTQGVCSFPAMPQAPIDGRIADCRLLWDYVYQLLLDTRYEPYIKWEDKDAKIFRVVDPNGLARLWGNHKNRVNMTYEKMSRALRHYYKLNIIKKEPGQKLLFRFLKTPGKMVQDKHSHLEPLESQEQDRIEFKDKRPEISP
The conditions noted are these: protein: recombinant; tags: N-terminal GST; dsDNA, one strand shown. The essentials: as §1

Test [16] addresses T11, ELF5 (Homo sapiens, UniProt Q9UKW6-2 1-255).
T11 sequence: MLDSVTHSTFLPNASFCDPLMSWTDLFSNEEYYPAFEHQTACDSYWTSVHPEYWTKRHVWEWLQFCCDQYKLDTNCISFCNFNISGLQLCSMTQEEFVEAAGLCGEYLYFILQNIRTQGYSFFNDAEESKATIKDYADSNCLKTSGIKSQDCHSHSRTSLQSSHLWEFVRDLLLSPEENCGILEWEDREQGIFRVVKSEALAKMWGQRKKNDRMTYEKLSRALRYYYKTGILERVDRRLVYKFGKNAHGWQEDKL
To be noted: protein: recombinant; tags: N-terminal GST; dsDNA, one strand shown. The essentials:
as §1

Test [17] concerns the target T12, ETV3 (Homo sapiens, UniProt P41162-2 1-143).
T12 sequence: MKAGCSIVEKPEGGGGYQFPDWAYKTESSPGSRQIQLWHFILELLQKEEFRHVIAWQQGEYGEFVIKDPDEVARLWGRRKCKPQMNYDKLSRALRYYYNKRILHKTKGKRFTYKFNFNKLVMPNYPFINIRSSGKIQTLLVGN
The conditions noted are these: protein: recombinant; tags: N-terminal GST; dsDNA, one strand shown. Put shortly: as §1

Test [18] deals with ETV6 (Homo sapiens, UniProt P41212 1-452). The conditions noted are these: protein: recombinant; tags: N-terminal GST; dsDNA, one strand shown. Put shortly: as §1
Chain of ETV6 (P41212 whole entry): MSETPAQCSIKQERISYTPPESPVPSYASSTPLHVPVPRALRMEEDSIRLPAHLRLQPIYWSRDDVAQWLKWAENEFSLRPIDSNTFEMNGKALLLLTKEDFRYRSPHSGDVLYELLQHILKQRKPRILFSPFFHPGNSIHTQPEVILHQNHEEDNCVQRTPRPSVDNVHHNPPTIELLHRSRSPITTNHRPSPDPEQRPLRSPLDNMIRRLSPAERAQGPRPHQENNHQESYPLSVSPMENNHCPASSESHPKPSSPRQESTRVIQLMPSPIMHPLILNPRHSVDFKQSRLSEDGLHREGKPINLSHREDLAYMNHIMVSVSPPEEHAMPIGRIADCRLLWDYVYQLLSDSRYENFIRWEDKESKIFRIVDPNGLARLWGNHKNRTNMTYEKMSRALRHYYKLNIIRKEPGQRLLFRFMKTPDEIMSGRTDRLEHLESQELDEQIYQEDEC

Chain of ELF4 (Q99607 whole entry): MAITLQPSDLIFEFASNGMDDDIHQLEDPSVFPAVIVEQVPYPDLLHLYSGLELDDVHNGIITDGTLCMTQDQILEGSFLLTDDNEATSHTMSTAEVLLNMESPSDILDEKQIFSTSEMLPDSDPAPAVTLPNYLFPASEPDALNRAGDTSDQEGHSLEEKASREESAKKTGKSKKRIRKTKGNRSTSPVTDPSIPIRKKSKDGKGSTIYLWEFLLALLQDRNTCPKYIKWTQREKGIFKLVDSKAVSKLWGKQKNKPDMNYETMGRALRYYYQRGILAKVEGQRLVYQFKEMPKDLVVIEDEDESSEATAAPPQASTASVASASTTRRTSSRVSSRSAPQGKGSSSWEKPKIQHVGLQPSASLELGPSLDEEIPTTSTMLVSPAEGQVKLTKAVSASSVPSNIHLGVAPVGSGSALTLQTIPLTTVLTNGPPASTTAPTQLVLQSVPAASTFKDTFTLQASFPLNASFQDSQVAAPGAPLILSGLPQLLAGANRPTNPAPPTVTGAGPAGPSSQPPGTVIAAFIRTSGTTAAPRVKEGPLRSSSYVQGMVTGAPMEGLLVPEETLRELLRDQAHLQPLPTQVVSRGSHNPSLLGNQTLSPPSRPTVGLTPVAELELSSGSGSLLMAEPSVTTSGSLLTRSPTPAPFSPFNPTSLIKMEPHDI
Chain of ETV5 (P41161 whole entry): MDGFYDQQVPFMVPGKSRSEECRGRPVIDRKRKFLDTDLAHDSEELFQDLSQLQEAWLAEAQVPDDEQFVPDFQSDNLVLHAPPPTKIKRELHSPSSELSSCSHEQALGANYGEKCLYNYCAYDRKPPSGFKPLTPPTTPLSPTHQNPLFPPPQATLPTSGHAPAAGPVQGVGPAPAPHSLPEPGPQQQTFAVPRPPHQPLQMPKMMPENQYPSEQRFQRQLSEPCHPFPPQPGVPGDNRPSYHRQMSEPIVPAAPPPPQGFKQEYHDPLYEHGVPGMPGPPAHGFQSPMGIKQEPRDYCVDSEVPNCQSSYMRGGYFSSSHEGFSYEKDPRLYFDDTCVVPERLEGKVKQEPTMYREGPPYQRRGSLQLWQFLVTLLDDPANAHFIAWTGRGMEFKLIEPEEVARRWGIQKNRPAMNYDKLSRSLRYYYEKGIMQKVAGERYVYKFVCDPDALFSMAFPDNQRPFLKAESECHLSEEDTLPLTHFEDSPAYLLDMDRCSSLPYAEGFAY
Chain of HSF1 (Q00613 whole entry): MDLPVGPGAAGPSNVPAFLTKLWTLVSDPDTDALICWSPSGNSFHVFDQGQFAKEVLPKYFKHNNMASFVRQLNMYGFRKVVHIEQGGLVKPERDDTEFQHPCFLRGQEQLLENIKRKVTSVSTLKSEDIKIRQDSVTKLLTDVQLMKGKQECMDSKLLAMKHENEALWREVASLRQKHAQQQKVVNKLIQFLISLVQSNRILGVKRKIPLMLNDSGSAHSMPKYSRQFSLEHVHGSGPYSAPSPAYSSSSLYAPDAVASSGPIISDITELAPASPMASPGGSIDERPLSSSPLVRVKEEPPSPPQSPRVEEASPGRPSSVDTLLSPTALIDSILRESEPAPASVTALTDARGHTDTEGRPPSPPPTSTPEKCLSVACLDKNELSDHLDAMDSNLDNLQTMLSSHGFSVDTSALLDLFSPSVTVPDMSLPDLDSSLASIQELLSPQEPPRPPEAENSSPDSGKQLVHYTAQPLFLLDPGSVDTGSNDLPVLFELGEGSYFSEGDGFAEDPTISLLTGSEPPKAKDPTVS
Chain of ETV1 (P50549 whole entry): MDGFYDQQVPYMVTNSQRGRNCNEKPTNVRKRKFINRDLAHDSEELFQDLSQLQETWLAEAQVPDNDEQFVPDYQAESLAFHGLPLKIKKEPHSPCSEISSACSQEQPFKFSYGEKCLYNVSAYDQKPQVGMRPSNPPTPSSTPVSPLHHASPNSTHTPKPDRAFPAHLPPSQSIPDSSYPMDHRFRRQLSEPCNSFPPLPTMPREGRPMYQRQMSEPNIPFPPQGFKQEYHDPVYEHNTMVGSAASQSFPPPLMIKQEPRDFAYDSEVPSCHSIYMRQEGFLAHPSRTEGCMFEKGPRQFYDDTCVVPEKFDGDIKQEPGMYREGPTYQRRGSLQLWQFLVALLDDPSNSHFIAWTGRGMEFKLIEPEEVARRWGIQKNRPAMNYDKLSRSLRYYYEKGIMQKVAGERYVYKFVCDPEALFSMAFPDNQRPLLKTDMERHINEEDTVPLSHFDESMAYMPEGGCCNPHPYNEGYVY

Consider ACGTTC, for which the binding signal in [1] is 1.3 fold enrichment (6-mer frequency, TF over GST control); in [2], 1.27 fold enrichment (6-mer frequency, TF over GST control); in [3] it was 1.94 fold enrichment (6-mer frequency, TF over GST control); in [4], 1.21 fold enrichment (6-mer frequency, TF over GST control); in test [5], 1.42 fold enrichment (6-mer frequency, TF over GST control); in test [6], 1.29 fold enrichment (6-mer frequency, TF over GST control). Further, the binding signal in test [7] is 1.25 fold enrichment (6-mer frequency, TF over GST control); in test [8] it was 1.25 fold enrichment (6-mer frequency, TF over GST control); in test [9], 1.28 fold enrichment (6-mer frequency, TF over GST control); in test [10], 1.28 fold enrichment (6-mer frequency, TF over GST control); in test [11], 1.28 fold enrichment (6-mer frequency, TF over GST control); in test [12] it was 1.42 fold enrichment (6-mer frequency, TF over GST control). Further, the binding signal was 1.3 fold enrichment (6-mer frequency, TF over GST control) in test [13]; 1.21 fold enrichment (6-mer frequency, TF over GST control) in test [14]; 1.42 fold enrichment (6-mer frequency, TF over GST control) in test [15]; 1.42 fold enrichment (6-mer frequency, TF over GST control) in test [16]; 1.18 fold enrichment (6-mer frequency, TF over GST control) in test [17]; 1.36 fold enrichment (6-mer frequency, TF over GST control) in test [18].
